Out of some 2,500 compounds screened, about 360 (14%) were called active.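 The calls were made as follows: active = signal-lowering compounds whose fitted half-maximal concentration AC50 is no higher than ten times their top tested concentration; inconclusive = flat curve with 30 to 70% inhibition, or poor fit; inactive = flat within 30%, signal increase, or AC50 above limit.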 A selection follows.

This passage reports AC50 results from PubChem BioAssay AID540356 (Broad Institute, 2011).

The nature of this test: HRP/luminol detection interference without ALR, dose response, artefact control for ALR inhibitor project, biochemical, luminescence, no ALR or DTT, cherry-pick (AID 540356). The settings on record: HRP/H2O2 luminol luminescence counterscreen; series mostly up to 10 µM.
With `O=C(Nc1ccc(O)cc1)c1ccc(C(=O)c2ccccc2)o1`, the AC50 result is “inactive”.

As to `Cc1ccc(S(=O)(=O)Nc2ccc(O)c(Sc3ncn[nH]3)c2)cc1`, the AC50 was 10.4 µM (active).

As for `COc1ccc(N2CCN(C(=O)Cc3cccs3)CC2)cc1`, the AC50 result is “inactive”.

Turning to `CC(=O)Nc1nc(C)c(-c2csc(Nc3ccc(O)cc3)n2)s1`, the AC50 entry is “inactive”.

`Cn1c(CSCc2ccc(Cl)cc2)n[nH]c1=S`: the AC50 result is “inactive”.

With `Cc1ccc(-c2cnc(SCCNC(=O)c3ccco3)[nH]2)cc1`, the AC50 entry was “inactive”.

For the molecule `CCN(CCCNC(=O)CNC(=O)Cn1cnc2ccccc2c1=O)c1ccccc1`, the AC50 result is “inactive”.

Turning to `CNc1nnc(-c2cccc(N(C)C)c2)s1`, the concentration at half-maximal activity (AC50) is 1.05 µM (active).

Consider `COc1ccccc1N1CCN(CCc2n[nH]c(=S)n2-c2ccccc2)CC1`, for which the AC50 entry is “inactive”.

Regarding `O=C(NNc1cccc(Cl)c1)c1cccnc1Cl`, the concentration at half-maximal activity (AC50) is 6.88 µM (active).

`S=c1[nH]nc(-c2ccco2)n1/N=C/c1ccccc1`: the AC50 entry is “inactive”.

Consider `C/C(=N\NC(=O)c1ccc(N/N=C(\C)c2ccncc2)cc1)c1ccncc1`, for which the AC50 is 7.62 µM (active).

For `O=c1ccsn1Cc1ccccc1`, the AC50 result is “inactive”.

With `c1csc(-c2nc3ccccn3c2NC2CCCCC2)c1`, the AC50 result was “inactive”.

In the case of `CCN(CCCNS(=O)(=O)c1ccc2c(c1)CCN2C(C)=O)c1cccc(C)c1`, the AC50 entry is “inactive”.

Consider `COc1ccc(C)cc1NC(=O)c1cc2c(CO)cnc(C)c2oc1=N`, for which the AC50 entry is “inactive”.

Consider `Nc1nc(-c2ccc3ccccc3c2)cs1`, for which the AC50 result is “inactive”.

As to `O=C(NCCc1ccc(O)cc1)c1ccc(Cl)cc1`, the AC50 result was “inactive”.

`COc1ccccc1NC(=O)Nc1ncccc1C`: the AC50 entry is “inactive”.

For the molecule `O=Cc1ccc(O)c(O)c1`, the AC50 result is “inactive”.

For the molecule `CN(CC(=O)N1CCN(c2ccccc2)CC1)S(=O)(=O)c1cnc[nH]1`, the AC50 result was “inactive”.

`C/C(=N\Nc1nc2ccccc2[nH]1)c1ccc2c(c1)OCO2`: the AC50 result is “inactive”.

`Cn1cccc1CC(=O)N/N=C/c1ccc([N+](=O)[O-])cc1`: the AC50 entry was “inactive”.

Take `Cc1nc(SCc2ccc(Cl)c(Cl)c2)ncc1C(=O)O`: the AC50 result is “inactive”.

`O=S(=O)(c1ccc2ccccc2c1)N1CCN=C1SCc1cccnc1`: the AC50 entry is “inactive”.

In the case of `COc1ccc(-n2c(-c3ccc(OC)c(OC)c3)n[nH]c2=S)cc1`, the AC50 entry was “inactive”.

As to `O=C(O)c1ccc(CSc2nc3ccc(NC(=O)c4ccccc4C(=O)O)cc3s2)cc1`, the AC50 entry was “inactive”.

On to `CCN(CC)c1ccc(C(=O)N/N=C(\C)c2ccc(O)cc2)cc1`, for which the AC50 entry was “inactive”.

As to `COc1cc(C(=O)N/N=C/c2cccc(Oc3ccccc3)c2)ccc1O`, the AC50 entry is “inactive”.

For the molecule `COc1cc(/C=N/NC(=O)c2cccc([N+](=O)[O-])c2)cc(OC)c1O`, the AC50 entry is “inactive”.

As for `S=c1[nH]cc(-c2ccccc2)[nH]1`, the AC50 result is “inactive”.

Consider `O=S(=O)(Nc1ccc(N2CCCCC2)cc1)c1cccc2cccnc12`, for which the AC50 entry is “inactive”.

Consider `CC1(CCC(=O)N2CCCC(Nc3ccc(F)cc3)C2)CC1` (configuration not stated), for which the AC50 result is “inactive”.

With `CC(C)(C)c1cc(-c2n[nH]c(=S)n2-c2ccccc2F)n[nH]1`, the AC50 entry is “inactive”.

In the case of `CN(C)c1ccc(NC(=O)Nc2ccc3snnc3c2)cc1`, the AC50 result was “inactive”.

On to `O=c1[nH]c(/C=C\c2cccc(F)c2)nc(O)c1[N+](=O)[O-]`, for which the AC50 result is “inactive”.

Regarding `Cc1ccc(-n2c(-c3ccc(Cl)cc3)n[nH]c2=S)c(C)c1`, the AC50 entry is “inactive”.

On to `O=c1ccc(-c2n[nH]c(=S)n2-c2ccc(F)c(Cl)c2)n[nH]1`, for which the AC50 entry was “inactive”.

For the molecule `COC(=O)Nc1ccc(S(=O)(=O)N2CCC(C(=O)N(C)C3CCCCC3)CC2)cc1`, the AC50 entry was “inactive”.

Regarding `COc1ccc(O)c(-c2cc(-c3ccccc3[N+](=O)[O-])[nH]n2)c1`, the AC50 result was “inactive”.

As to `c1ccc(-c2cc(N3CCCCCC3)n[nH]2)cc1`, the AC50 entry is “inactive”.

For the molecule `ClCc1csc(-c2ccc(Cl)cc2)n1`, the AC50 result was “inactive”.

For `S=c1[nH]nc(C2CCCCC2)n1/N=C/c1ccccn1`, the AC50 result was “inactive”.

Regarding `Cc1cc(-c2n[nH]c(=S)n2/N=C/c2ccc(Cl)c([N+](=O)[O-])c2)n[nH]1`, the AC50 entry is “inactive”.

`C(=C\c1nc2ccccc2[nH]1)/c1ccccc1`: the AC50 entry was “inactive”.

For `COc1ccc(N2CCN(C(=O)CCNS(=O)(=O)c3ccccc3)CC2)cc1`, the AC50 result is “inactive”.

Regarding `Oc1ccc(Br)cc1-c1cc(-c2ccco2)[nH]n1`, the AC50 entry was “inactive”.

In the case of `COc1ccc(/C=N/NC(=O)c2ccn[nH]2)cc1CSc1ccccn1`, the AC50 entry was “inactive”.

Regarding `COc1ccc(OC)c(N(CC(N)=O)S(=O)(=O)c2ccc(OC)c(OC)c2)c1`, the AC50 entry is “inactive”.

`N/C(=N/O)c1ccccc1N1CCC(Cc2ccccc2)CC1`: the AC50 result was “inactive”.

Take `CCc1cc(C(=O)c2ccc(OC)cc2)c(NC(=O)CC(C)(C)CC(=O)O)s1`: the AC50 result was “inactive”.

As for `O=C(NN=C1CCC(=NNC(=O)c2cccnc2)CC1)c1cccnc1`, the AC50 was 8.24 µM (active).

Consider `Cc1ccc(NNC(=O)c2ccno2)cc1C`, for which the half-maximal activity concentration (AC50) is 0.635 µM (active).

Take `CC(C)C1C(C#N)=C(N)Oc2n[nH]c(-c3cccs3)c21` (configuration not stated): the AC50 result is “inactive”.

Regarding `CCN(CC)c1ccc(NC(=O)c2nc3nc(C)cc(C(F)F)n3n2)cc1`, the AC50 was 10.3 µM (active).

Consider `Cc1cc(C(=O)Nc2nnc(-c3ccccc3)s2)no1`, for which the AC50 entry was “inactive”.

As for `CC1(C)Nc2ccccc2N(CC(=O)N2CCCCC2)C1=O`, the AC50 result is “inactive”.

With `Nc1ccc(N2CCN(C(=O)c3ccco3)CC2)cc1`, the AC50 entry is “inactive”.

In the case of `Cc1occc1C(=O)NCCCCc1ccccc1`, the AC50 result is “inactive”.

For `Oc1cccc(Nc2c3ccccc3nc3ccccc23)c1`, the AC50 result is “inactive”.

`O=C(O)c1ccc(Sc2nnc(-c3cccc(Br)c3)o2)c([N+](=O)[O-])c1`: the AC50 entry is “inactive”.

`CC[C@@H](C)[C@H](NC(=O)Cc1c(C)c2cc3c(C)coc3c(C)c2oc1=O)C(=O)O`: the AC50 result is “inactive”.

As to `Nc1ncc(-c2ccccc2)c(-c2ccc(O)cc2O)n1`, the AC50 entry was “inactive”.

For `Cc1c(Cl)cccc1-n1c(-c2cccnc2)n[nH]c1=S`, the AC50 entry is “inactive”.

On to `COc1c(F)c(F)c(C(=O)O)c(Nc2ccc(C)cc2C)c1F`, for which the AC50 result was “inactive”.

`O=C(Nc1nnc(-c2cccnc2)o1)c1cccc([N+](=O)[O-])c1`: the AC50 result was “inactive”.

In the case of `CC(c1ccc(F)cc1)n1c(-c2cccs2)n[nH]c1=S` (configuration not stated), the AC50 entry is “inactive”.

With `COc1cc(/C=N/NC(=O)c2cccc(NC(=O)c3ccccc3)c2)ccc1O`, the AC50 result was “inactive”.

For `Cc1cccc(Oc2ccc3c(c2)cc(C(=O)O)n3C)c1`, the AC50 result is “inactive”.

Take `Cc1cccc(N/N=C/c2ccncc2)c1`: the AC50 was 2.61 µM (active).

Regarding `Oc1ccc(/C=N/N=C/c2ccc(O)c(O)c2)cc1O`, the AC50 is 2.39 µM (active).

Regarding `Cc1ccc2nc(C)cc(N/N=C/c3ccccc3O)c2c1`, the AC50 result was “inactive”.

As to `C/C(=N\NC(=O)c1cccc(N/N=C(\C)c2ccncc2)c1)c1ccncc1`, the AC50 entry is “inactive”.

On to `O=C(O)C(c1ccccc1)N1C(=O)/C(=C\c2ccc(-c3cccc(Cl)c3)o2)SC1=S` (configuration not stated), for which the AC50 result was “inactive”.

For `Cc1ccc(C2SCC(=O)N2c2ccccc2)cc1` (configuration not stated), the AC50 entry is “inactive”.

With `COc1cc(OC)cc(C(=O)Nc2ccc(S(=O)(=O)Nc3cc(C)nc(C)n3)cc2)c1`, the AC50 result is “inactive”.

For the molecule `Clc1ccc(/C=C/c2ncc3ccccn23)cc1`, the AC50 entry is “inactive”.

For the molecule `CN(C)c1ccc(/C=N/Nc2ccc(-n3ccnc3)nn2)cc1`, the AC50 entry was “inactive”.

As for `Cc1ccc(S(=O)(=O)NNC(=O)c2ccc3ccccc3n2)cc1`, the AC50 result was “inactive”.

For `Oc1ccc(/C(Cc2ccccn2)=N\Nc2ccccc2)c(O)c1`, the AC50 result is “inactive”.

For the molecule `COc1cc(C(=S)N(C)C)ccc1O`, the AC50 entry was “inactive”.

For the molecule `CC(=O)Oc1ccc(-c2cccc(C(=O)N(C)c3ccc(O)cc3)c2)cc1`, the AC50 entry was “inactive”.
